Source: PubChem BioAssay AID1159580 (chemical genetic matrix, 2015)
“And” between values parts separate entries of the source, which are not always exact repeats. Equal values may be shown once. In all, about 5,500 compounds went through this assay and about 2,000 (36%) were called active. Not shown: some 18% with an inconclusive outcome. Cut-off read from the data, not from the text of the source: active = normalized growth mostly below about 0.91 (no sharp cut-off); inconclusive = no clear call, values can overlap the other calls; inactive = mostly above about 0.92. The list shows a part of the results.

Experiment: chemical genetic growth profiling, strain panel (AID 1159580);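 note: tested at 20 µM; growth read once vehicle control cultures reached saturation at 30 °C; 1 = growth at the plate median or of vehicle wells; lower values mean less growth of the strain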
Conditions: S. cerevisiae deletion strains, growth OD

Measured: normalized growth

ClC1=C(Cl)C2(Cl)C3C4C=CC(C4)C3C1(Cl)C2(Cl)Cl (configuration not stated)
active: locus YJL129C, strain trk1, hits give low values 0.85
inactive: locus YAL013W, strain DEP1, hits give low values 0.989 | locus YAL021C, strain ccr4, hits give low values 0.987 | locus YAL026C, strain drs2, hits give low values 0.993 | locus YAL030W, strain snc1, hits give low values 1 | locus YBL061C, strain skt5, hits give low values 1.01 | locus YBR009C, strain hhf1, hits give low values 0.992 | locus YBR021W, strain FUR4, hits give low values 1 | locus YBR023C, strain chs3, hits give low values 0.997 | locus YBR171W, strain sec66, hits give low values 0.988 | locus YBR229C, strain ROT2, hits give low values 0.997 | locus YBR231C, strain swc5, hits give low values 1 | locus YBR279W, strain paf1, hits give low values 1.01 | locus YCL011C, strain gbp2, hits give low values 0.999 | locus YCL016C, strain dcc1, hits give low values 0.999 | locus YCL029C, strain bik1, hits give low values 0.972 | locus YCL061C, strain MRC1, hits give low values 0.993 | locus YCL069W, strain vba3, hits give low values 0.997 | locus YCR088W, strain abp1, hits give low values 0.991 | locus YDL005C, strain med2, hits give low values 0.999 | locus YDL035C, strain GPR1, hits give low values 0.949 | locus YDL040C, strain nat1, hits give low values 0.998 | locus YDL074C, strain BRE1, hits give low values 0.969 | locus YDL101C, strain DUN1, hits give low values 0.993 | locus YDL134C, strain PPH21, hits give low values 0.992 | locus YDL185W, strain tfp1, hits give low values 1 | locus YDL192W, strain arf1, hits give low values 0.997 | locus YDR001C, strain nth1, hits give low values 0.996 | locus YDR069C, strain doa4, hits give low values 0.99 | locus YDR101C, strain arx1, hits give low values 1 | locus YDR137W, strain rgp1, hits give low values 0.956 | locus YDR150W, strain NUM1, hits give low values 1 | locus YDR159W, strain sac3, hits give low values 0.901 | locus YDR162C, strain NBP2, hits give low values 1 | locus YDR195W, strain ref2 0.955 | locus YDR297W, strain sur2, hits give low values 1 | locus YDR318W, strain mcm21, hits give low values 0.981 | locus YDR334W, strain swr1, hits give low values 0.993 | locus YDR335W, strain msn5, hits give low values 1 | locus YDR388W, hits give low values 0.985 | locus YDR392W, strain spt3, hits give low values 1 | locus YDR502C, strain sam2, hits give low values 0.994 | locus YEL003W, strain gim4, hits give low values 1 | locus YEL037C, strain rad23, hits give low values 1 | locus YEL061C, strain CIN8 (second series), hits give low values 1 | locus YEL061C, strain CIN8, hits give low values 1 | locus YER015W, strain faa2, hits give low values 1 | locus YER016W, strain bim1, hits give low values 0.994 | locus YER110C, hits give low values 0.99 | locus YER111C, strain swi4, hits give low values 1 | locus YER155C, strain BEM2 (second series), hits give low values 0.998 | locus YER155C, strain BEM2, hits give low values 0.978 | locus YER167W, strain BCK2, hits give low values 0.977 | locus YFR010W, strain ubp6, hits give low values 0.988 | locus YGL078C, strain dbp3, hits give low values 1 | locus YGL086W, strain mad1, hits give low values 0.967 | locus YGL167C, strain pmr1, hits give low values 0.983 | locus YGL173C, strain kem1, hits give low values 0.992 | locus YGL227W, strain vid30, hits give low values 0.996 | locus YGL240W, strain doc1, hits give low values 0.981 | locus YGL248W, strain PDE1, hits give low values 0.997 | locus YGL253W, strain hxk2, hits give low values 0.983 | locus YGR078C, strain PAC10, hits give low values 1.01 | locus YGR135W, strain pre9, hits give low values 0.982 | locus YGR229C, strain SMI1, hits give low values 0.952 | locus YGR252W, strain gcn5, hits give low values 0.961 | locus YHR013C, strain ard1, hits give low values 1.08 | locus YHR027C, strain rpn1, hits give low values 0.988 | locus YHR030C, strain SLT2, hits give low values 1 and 0.976 | locus YHR079C, strain IRE1 (second series), hits give low values 0.983 | locus YHR079C, strain IRE1, hits give low values 0.979 | locus YHR094C, strain hxt1, hits give low values 1 | locus YHR129C, strain ARP1, hits give low values 1 | locus YHR142W, strain chs7, hits give low values 1.01 | locus YHR200W, strain rpn10, hits give low values 0.99 | locus YIL066C, strain RNR3, hits give low values 0.941 | locus YIL073C, strain SPO22, hits give low values 0.874 | locus YIL125W, strain kgd1, hits give low values 1 | locus YIR030C, strain dcg1, hits give low values 0.991 | locus YJL092W, strain hpr5, hits give low values 0.992 | locus YJL095W, strain BCK1 (second series), hits give low values 0.994 | locus YJL095W, strain BCK1, hits give low values 1.01 and 1.03 | locus YJL115W, strain asf1, hits give low values 0.989 | locus YJL134W, strain LCB3, hits give low values 0.999 | locus YJL154C, strain vps35, hits give low values 0.992 | locus YJL164C, strain tpk1, hits give low values 0.981 | locus YJL166W, strain qcr8, hits give low values 0.99 | locus YJL168C, strain set2, hits give low values 0.991 | locus YJL187C, strain SWE1 (second series), hits give low values 1 | locus YJL187C, strain SWE1, hits give low values 1.01 | locus YJR043C, strain POL32, hits give low values 0.981 | locus YJR066W, strain TOR1, hits give low values 0.975
